# Screening data from PubChem.
# SMN2 splice enh: enhancers of SMN2 splice variant expression | HEK293 SMN2-luciferase splicing reporter, luminescence, 30-36 h | Potency, µM (doses to about 46.1 µM), inactives show top-dose activity change, positive = activation, usual class: activators | 2.8% of 210,000 active | AID 1458; also: % of control where 0% means no effect; nearly all actives have a fitted effect of over 55% in size
#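 HEK293 cells carry an SMN2 […]–luciferase reporter in which exon 7 inclusion puts luciferase in frame. Cells were plated 10-12 h before compound addition, then incubated 30-36 h at 37C. ONE-Glo luminescence was read; sodium butyrate at 4.5 mM final served as control.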
# ELG1 genotox: induces genotoxicity in HEK293T cells with luciferase-tagged ELG1. HEK293T ELG1-luciferase reporter, luminescence, 16 h. 1.3% of 330,000 active. Potency, µM (series often up to 46 µM), without a hit: at the highest dose activity change, positive = activation, hits mostly activators. AID 504466; also: % of control where 0% means no effect; nearly all actives have a fitted effect of over 60% in size
#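 Quantitative HTS format in 1536-well plates. HEK293T ELG1-luciferase reporter cells receive test compound and are incubated 16 hr at 37 °C, 5% CO2; ONE-Glo added, 30 min room temperature, then luminescence read.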
# FLuc counter: firefly luciferase modulation, counter-screen for miR-21 project | purified FLuc, Km substrates, luminescence inhibition | Potency, µM (doses to about 57.5 µM), without a hit: top-dose activity change, negative = inhibition, usual class: inhibitors | 6.9% of 360,000 active;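 also: plate controls were vehicle for no effect and reference inhibitor for full effect; nearly all actives have a fitted effect of over 55% in size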
# Target sequence (P08659 whole entry, looked up): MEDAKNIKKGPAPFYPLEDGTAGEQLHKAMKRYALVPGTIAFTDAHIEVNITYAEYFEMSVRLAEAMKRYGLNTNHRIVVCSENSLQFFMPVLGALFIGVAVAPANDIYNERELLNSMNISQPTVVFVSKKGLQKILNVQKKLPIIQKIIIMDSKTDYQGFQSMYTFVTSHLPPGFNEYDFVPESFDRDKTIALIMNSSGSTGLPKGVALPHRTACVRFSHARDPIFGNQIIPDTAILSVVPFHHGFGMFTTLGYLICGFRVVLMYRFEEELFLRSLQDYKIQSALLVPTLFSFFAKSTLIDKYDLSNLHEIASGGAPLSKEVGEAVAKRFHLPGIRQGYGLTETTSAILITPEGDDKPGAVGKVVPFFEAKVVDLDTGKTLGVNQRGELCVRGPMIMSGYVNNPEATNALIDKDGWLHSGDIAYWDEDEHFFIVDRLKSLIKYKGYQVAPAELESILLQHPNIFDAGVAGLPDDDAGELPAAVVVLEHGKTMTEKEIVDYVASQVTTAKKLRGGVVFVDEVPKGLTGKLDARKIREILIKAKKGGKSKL
#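 Purified P. pyralis luciferase, 10 nM final, with Km-level 10 uM D-luciferin and 10 uM ATP in 50 mM Tris acetate pH 7.5, 10 mM Mg acetate, 0.01% Tween-20, 0.05% BSA; 6-point qHTS titration about 60 µM downward; luminescence read.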
# Rab9 prom act: activators of Rab9 promoter; 2.8% of 320,000 active; Huh7 Rab9 promoter-luciferase reporter, luminescence, 24 h; AID 485297; Potency, µM (highest dose often 9.22 µM), inactives show top-dose activation, negative = inhibition, most hits filed as activators; also: % of control where 0% means no effect; nearly all actives have a fitted effect of over 60% in size
#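 Using Huh7 cells stably transfected with Rab9 promoter–luciferase, compounds were incubated 24 h at 37 °C, 5% CO2; luciferase luminescence was read 10 min after reagent addition.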
# NPC1 promoter act: NPC1 promoter activation. Huh7 NPC1 promoter luciferase reporter, 24 h. Potency, µM (titrated, usually from 9.22 µM), for the others: top-dose activation, actives largely listed as activators. 2.4% of 320,000 active. AID 485313; also: % of control where 0% means no effect; nearly all actives have a fitted effect of over 60% in size
#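 Luminescence from an NPC1 promoter-driven luciferase reporter in stably transfected Huh7 cells was measured after 24 h compound treatment at 37 °C, followed by 10 min ambient incubation with luciferase detection reagent.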
# ELG1 repair inh: blocks ELG1-dependent DNA repair in HEK293T cells; HEK293T ELG1-luciferase reporter, luminescence, 16 h; DNA damage induced by 5-fluorouridine; Potency, µM (highest dose often 46.1 µM), without a hit: top-dose activity change, negative = inhibition, hits mostly inhibitors; 2.3% of 330,000 active; AID 504467; also: % is scaled to controls: 0 for no effect and ±100 for the full control effect; nearly all actives have a fitted effect of over 55% in size
#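 DMSO vehicle served as the neutral condition. Each well held 2,000 cells given 5-fluorouridine plus compound; after 16 hr at 37 °C/5% CO2, ONE-Glo was added and luciferase measured 30 min later.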
# The depositor's hits bear a star; ? = inconclusive; · = no result given; [ ] = another dose, or the depositor's remark. Rows were chosen to be rich in hits. Some 9.4% of all compounds tested hit in one or more screens of this group. Calls follow the shape of the dose curve; as a rule, active = well fitted curve in the direction sought with a large enough effect; inconclusive = small, poorly fitted or top-dose-only effect, or another doubt; inactive = no such curve, though single readings can be large; an effect the other way counts as inactive or inconclusive. Potency is read from the fitted curve at half-maximal effect.
SMILES,SMN2 splice enh,ELG1 genotox,FLuc counter,Rab9 prom act,NPC1 promoter act,ELG1 repair inh
COc1ccc(OC)c(-c2nn(-c3ccccc3)cc2C(=O)N2CCc3ccccc3C2)c1,·,0%,2%,1%,-2%,?
O=C(Cc1ccccc1[N+](=O)[O-])OCC(=O)c1c[nH]c2ccccc12,·,13%,11µM*,?,?,?
CCOC(=O)c1c(NC(=O)c2cc(-c3ccc(OC)cc3)on2)sc(C)c1C,-2%,·,-2%,·,·,·
COc1ccc2c(c1)C(=O)[C@@H](OC(=O)NCc1ccc3c(c1)OCO3)[C@H](c1ccc(OC)c(Br)c1)O2,10%,-1%,-2%,0%,-1%,18µM*
Cc1ccc(-c2noc(-c3nnn(CC(=O)Nc4cccc(C(F)(F)F)c4)c3N)n2)cc1,·,·,-6%,·,·,·
COn1c(-c2ccccc2)nc2ncccc21,·,0%,-2%,9%,-4%,2%
Cc1cc(=O)n2[nH]c(-c3ccccc3Cl)cc2n1,-14%,-1%,24µM*,8%,2%,0%
O=C1CCCc2cc3c(cc21)CC1(C3)Cc2cc3c(cc2C1)C(=O)CCC3,·,-6%,-1%,-19%,-24%,13µM*
CC(C)COc1ccc(C(=O)Nc2onc3c2CCCC3)cc1,19%,·,0.34µM*,·,·,·
Cc1cc(C)n2nc(SCc3nnc(SCc4ccccc4Cl)s3)nc2n1,-56%,-1%,17µM*,-4%,-3%,15%
CC(=Nc1ccc(C)c(C)c1)C1=C(O)CSC1=O,?,18µM*,11µM*,?,21%,?
COC(=O)c1c(NC(=O)c2nc(SCc3cccc(C)c3)ncc2Cl)sc2c1CCCC2,-4%,·,1%,·,·,·
COc1ccc(OC)c(NC(=O)c2nnn(CC(=O)Nc3ccc(C(C)C)cc3)c2N)c1,·,·,-11%,·,·,·
COc1cccc(N2CCN(C(=O)Cn3nc(C)n4c(cc5c(OC)cccc54)c3=O)CC2)c1,-7%,·,-4%,·,·,·
COc1ccc(-n2c3c(cc(-c4nc(-c5ccc(Cl)cc5)cs4)c2=O)C(=O)CC(C)(C)C3)cc1Cl,6%,·,3%,·,·,·
CCOC(=O)c1c(-c2ccc(C)cc2)csc1NC(=O)c1ccc(C(C)(C)C)cc1,-1%,·,-13%,·,·,·
COc1ccc(C(=O)Nc2sc3c(c2C(=O)NCc2ccco2)CCCC3)cc1OC,-5%,5%,1%,-5%,-10%,16µM*
COc1ccc(C(=O)Nc2nnc(SCc3cc(=O)c4cccc(F)c4[nH]3)s2)cc1,·,·,21µM*,·,·,·
O=C(COc1ncnc2cc(Cl)ccc12)c1ccc2c(c1)OCCO2,·,?,1.9µM*,0.63µM*,3.2µM*,?
O=c1[nH]c(N/N=C/c2ccc(O)cc2)nc2ccccc12,22µM*,21µM*,11µM*,2.2µM*,?,?
Cc1nc2cc(N=NC3=C(O)CCCC3=O)ccc2s1,?,?,13µM*,16%,10%,?
O=C(N/N=C/c1ccc2c(c1)OCO2)c1ccc(NC(=O)c2ccccc2Cl)cc1,·,-20%,?,10%,-5%,13µM*
Cc1ccc(NC(=O)c2cc(S(=O)(=O)NC3CCCCCC3)ccc2F)cc1F,·,·,-7%,·,·,·
CC1CCc2c(sc3ncn(CC(=O)N=Nc4c(O)[nH]c5ccccc45)c(=O)c23)C1 (stereo not drawn),·,-2%,0%,-6%,-3%,3%
CCOC(=O)c1c(C)[nH]c(C)c1S(=O)(=O)N(C)CC(=O)N1CCN(c2cccc(Cl)c2)CC1,·,·,-2%,·,·,·
Cc1oc2cc([N+](=O)[O-])c(O)c([N+](=O)[O-])c2c1C(=O)c1ccc(Cl)cc1,·,-5%,?,1%,-2%,?
Oc1ccc(/C=N/Nc2nn3cnnc3c3ccccc23)cc1,·,1%,9.5µM*,2%,?,?
